TDP1 block: TDP1 (human) enzyme inhibition; Q9NUW8; Potency, µM (series often up to 130 µM), actives largely listed as inhibitors; hit rate 0.28% among 350,000; AID 485290; recombinant TDP1, AlphaScreen DNA substrate cleavage; further: nearly all actives have a fitted effect of over 40% in size
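Here, a 5' biotin and 3' phosphotyrosine-FITC DNA oligonucleotide reports Tdp1 activity: intact substrate bridges AlphaScreen beads, while cleavage leaves a 3' phosphate and drops signal. All incubations at room temperature.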
PGK inhibitor: blocks T. brucei phosphoglycerate kinase | P07378 | PGK/GAPDH coupled, Kinase-Glo luminescence, 60 min | Potency, µM (doses to about 57.5 µM), usual class: inhibitors | hit rate 0.043% among 380,000 | AID 602233; further: nearly all actives have a fitted effect of over 60% in size
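Recombinant glycosomal PGK reaction used 1,3-bisphosphoglycerate generated in-well by GAPDH (100nM final) in 100mM TEA pH 7.6, 5mM MgCl2, 0.01% Tween-20. After 60 minutes at room temperature, ATP was read by Kinase-Glo Plus luminescence end-point.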
APEX1 inh: APE1 (human) endonuclease inhibition; hit rate 0.35% among 350,000; P27695; recombinant APE1, TAMRA/BHQ-2 abasic DNA cleavage fluorescence; Potency, µM (highest dose often 65.8 µM), usual class: inhibitors; AID 2517; further: nearly all actives have a fitted effect of over 55% in size
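Endonuclease cleavage of a quenched abasic-site DNA duplex (50 nM) by APE1 (0.75 nM) was tracked by TAMRA dequenching. Compounds were preincubated with enzyme 15 min at room temperature; data normalized to buffer-only and DMSO wells plus NSC13755 control.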
RECQ1 inh-1: blocks DNA unwinding by human RECQ1; P46063; RECQ1 DNA unwinding, red fluorescence kinetic read; Potency, µM (top dose mostly 57.3 µM), hits mostly inhibitors; hit rate 0.54% among 240,000; further: nearly all actives have a fitted effect of over 30% in size
Target sequence (P46063 whole entry, looked up): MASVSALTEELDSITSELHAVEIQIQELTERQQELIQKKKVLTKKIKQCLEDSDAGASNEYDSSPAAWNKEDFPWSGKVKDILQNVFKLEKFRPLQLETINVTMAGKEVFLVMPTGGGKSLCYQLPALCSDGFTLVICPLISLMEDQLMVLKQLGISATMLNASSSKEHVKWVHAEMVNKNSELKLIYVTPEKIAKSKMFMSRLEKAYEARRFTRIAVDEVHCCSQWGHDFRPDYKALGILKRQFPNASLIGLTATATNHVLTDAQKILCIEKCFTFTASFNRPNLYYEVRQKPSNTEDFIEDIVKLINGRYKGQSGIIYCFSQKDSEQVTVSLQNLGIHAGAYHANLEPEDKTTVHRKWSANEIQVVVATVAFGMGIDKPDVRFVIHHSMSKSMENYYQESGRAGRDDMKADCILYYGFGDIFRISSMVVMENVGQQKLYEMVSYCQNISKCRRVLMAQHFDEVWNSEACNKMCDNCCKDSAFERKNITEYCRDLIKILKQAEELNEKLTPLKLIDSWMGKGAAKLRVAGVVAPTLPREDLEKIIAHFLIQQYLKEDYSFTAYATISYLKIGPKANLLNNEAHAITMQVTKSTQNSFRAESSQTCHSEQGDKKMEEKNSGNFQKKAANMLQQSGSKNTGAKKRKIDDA
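RECQ1T1 50 nM; forked duplex (20 bp + 30-nt ss tails) 200 nM, ATP 2 mM final; pH 8.0, 2 mM MgCl2, 2.5 ug/ml poly(dI-dC); 15 min compound preincubation; discontinuous kinetic read over 2 h at RT.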
GLS inh: blocks human kidney-isoform glutaminase activity. AID 624170. O94925. Potency, µM (highest dose often 45.5 µM), actives largely listed as inhibitors. hit rate 0.21% among 410,000. GLS enzymatic activity, qHTS titration
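Read-out is an Amplex red fluorescence increase coupled through glutamate oxidase and HRP, measured before and after 30 min room-temperature incubation. hKGA is in 45 mM KH2PO4 (pH 8.2) with 0.02% Tween-20; glutamine added as 1mM solution.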
BLM helicase inh: inhibitors of human Bloom syndrome helicase BLM; recombinant BLM DNA unwinding, fluorescence dequenching; Potency, µM (series often up to 56.1 µM), usual class: inhibitors; hit rate 0.2% among 350,000; further: nearly all actives have a fitted effect of over 35% in size
RECQ1 inh conf: confirmation of human RECQ1 helicase inhibitors; hit rate 28% among 610; AID 2708; RECQ1 helicase DNA unwinding, fluorescence; Potency, µM (highest dose often 229 µM), actives largely listed as inhibitors; shares compounds with RECQ1 inh-1; further: nearly all actives have a fitted effect of over 45% in size
ADP FP counter: displaces ADP in a fluorescence polarization counter-screen for RECQ1 hits. shares compounds with RECQ1 inh-1. ADP fluorescence polarization displacement counterscreen. Potency, µM (doses to about 228 µM), actives largely listed as inhibitors. hit rate 27% among 530; further: nearly all actives have a fitted effect of over 45% in size
RECQ1 inh-2: blocks human RECQ1 DNA unwinding. shares compounds with RECQ1 inh-1. recombinant RECQ1 DNA unwinding, red fluorescence. Potency, µM (titrated, usually from 119 µM), usual class: inhibitors. hit rate 15% among 1,100. AID 504841; further: nearly all actives have a fitted effect of over 50% in size
Hits are given with their value; [ ] = remark or other dose. The list is not random: actives were taken first. Their share in the collection is about 0.85%. The call rests on the fitted dose curve; in most records, active means well fitted curve in the direction sought with a large enough effect; inconclusive means small, poorly fitted or top-dose-only effect, or another doubt; inactive means no such curve, though single readings can be large; an effect the other way counts as inactive or inconclusive.

Results for Cc1cc(C)cc(NC(=O)c2nnn(Cc3cc(C)ccc3C)c2N)c1 ?
TDP1 block: inactive; PGK inhibitor: inactive; APEX1 inh: inactive; RECQ1 inh-1: 1.78µM; GLS inh: inactive; BLM helicase inh: inactive; RECQ1 inh conf: inconclusive; ADP FP counter: inconclusive; RECQ1 inh-2: inactive

Results for COc1cc(NC(=O)CSc2nc3ccccc3cc2C)c(C(=O)O)cc1OC ?
TDP1 block: inactive; PGK inhibitor: inactive; APEX1 inh: inactive; RECQ1 inh-1: inactive; GLS inh: inactive; BLM helicase inh: inactive; RECQ1 inh conf: inactive; ADP FP counter: inconclusive

What do the screens show for `CC(O)CCCCCCC/C=C/C=C/C(N)=O` (configuration not stated)?
TDP1 block: inactive[21 µM]; APEX1 inh: inactive[12.4 µM]; RECQ1 inh-1: inactive[11.5 µM]; BLM helicase inh: inactive[12.4 µM]

How did CC(=O)OCC(=O)Nc1cc(C#N)cc(NC(=O)COC(C)=O)c1Cl do in these assays?
GLS inh: inactive

What do the screens show for `O=C(Nc1ccc(S(=O)(=O)N2CCCCC2)cc1)c1ccc(CN2CCc3ccccc3C2)cc1`?
TDP1 block: inactive; PGK inhibitor: inactive; APEX1 inh: inactive; RECQ1 inh-1: inconclusive; GLS inh: inactive; BLM helicase inh: inactive; RECQ1 inh-2: inactive

What do the screens show for `CCc1cc2ccccc2nc1SCC(=O)Nc1cc(OC)c(OC)cc1C(=O)O`?
TDP1 block: inactive; PGK inhibitor: inactive; APEX1 inh: inactive; RECQ1 inh-1: inactive; GLS inh: inactive; BLM helicase inh: inactive

What do the screens show for `COc1ccc(NC(=O)/C(Cl)=C(/Cl)S(=O)Cc2ccc(Cl)cc2)cn1` (configuration not stated)?
TDP1 block: inactive; PGK inhibitor: inactive; APEX1 inh: inactive; RECQ1 inh-1: 35.5µM; GLS inh: inactive; BLM helicase inh: inactive; RECQ1 inh-2: inactive

Results for CCOc1cccc(NC(=O)c2ccc(S(=O)(=O)N3CCCC3)cc2)c1 ?
PGK inhibitor: inactive; APEX1 inh: inactive; RECQ1 inh-1: 12.6µM; GLS inh: inactive; BLM helicase inh: inactive; RECQ1 inh-2: inactive

What do the screens show for `O=C(O)CCC(=O)NNc1ncnc2ccccc12`?
TDP1 block: inactive; PGK inhibitor: inactive; APEX1 inh: inactive; RECQ1 inh-1: inactive; GLS inh: inactive; BLM helicase inh: inactive

How did CCN(CC)C(=O)CSc1nc2ccc(NC(=O)CSc3nnc(N)s3)cc2s1 do in these assays?
TDP1 block: inactive; PGK inhibitor: inactive; APEX1 inh: inconclusive; RECQ1 inh-1: inconclusive; GLS inh: inactive; BLM helicase inh: inactive

How did COC(=O)c1ccc(/C=N/Nc2nc(-c3ccc(Cl)cc3Cl)cs2)cc1 do in these assays?
TDP1 block: inactive; APEX1 inh: inactive; RECQ1 inh-1: inactive; BLM helicase inh: inactive

What do the screens show for `Cc1cc2c(NC(=O)Nc3ccccc3)cccc2nn1`?
TDP1 block: inactive; PGK inhibitor: inactive; APEX1 inh: inconclusive; RECQ1 inh-1: inconclusive; GLS inh: inactive; BLM helicase inh: inactive; RECQ1 inh-2: inactive

What do the screens show for `Cc1cccc(N2CCN(C(=O)Cc3ccc(-n4c(=O)[nH]c5ccsc5c4=O)cc3)CC2C)c1` (configuration not stated)?
TDP1 block: inactive; PGK inhibitor: inactive; APEX1 inh: inactive; RECQ1 inh-1: inactive; GLS inh: inactive; BLM helicase inh: inactive; RECQ1 inh conf: inactive; ADP FP counter: inactive

Results for Cc1ccccc1NC(=O)CSc1nc(N)c2c3c(sc2n1)CSC(C)(C)C3 ?
TDP1 block: inactive; PGK inhibitor: inactive; APEX1 inh: inactive; RECQ1 inh-1: 22µM; GLS inh: inactive; BLM helicase inh: inactive; RECQ1 inh-2: inactive

Results for Cc1oc(-c2ccc(Cl)cc2)cc1-c1nn2c(-c3ccoc3C)nnc2s1 ?
PGK inhibitor: inactive; APEX1 inh: inconclusive; RECQ1 inh-1: 14µM; GLS inh: inactive; BLM helicase inh: 10µM; RECQ1 inh conf: 35µM; ADP FP counter: inactive

What do the screens show for `O=C(O)CCc1nn2c3ccccc3n(CC(=O)c3cccs3)c2nc1=O`?
TDP1 block: inactive; PGK inhibitor: inactive; APEX1 inh: inactive; RECQ1 inh-1: inactive; GLS inh: inactive; BLM helicase inh: inactive; RECQ1 inh conf: inactive; ADP FP counter: inactive

How did Cc1ccc(-c2nn(CCC(=O)O)cc2CCC(=O)O)cc1 do in these assays?
TDP1 block: inactive; PGK inhibitor: inactive; APEX1 inh: inactive; RECQ1 inh-1: inactive; GLS inh: inactive; BLM helicase inh: inactive; RECQ1 inh conf: inactive; ADP FP counter: inconclusive

What do the screens show for `C[n+]1c(/C=C/c2ccc3c(c2)OCO3)ccc2ccccc21`?
TDP1 block: inactive; PGK inhibitor: inactive; APEX1 inh: inactive; RECQ1 inh-1: inactive; GLS inh: inactive; BLM helicase inh: inactive

How did O=c1c2c3c(sc2[nH]c(=S)n1Cc1ccco1)CCC3 do in these assays?
TDP1 block: inconclusive; PGK inhibitor: inactive; APEX1 inh: inconclusive; RECQ1 inh-1: 12.6µM; GLS inh: inactive; BLM helicase inh: inactive; RECQ1 inh conf: 44.7µM; ADP FP counter: inconclusive

What do the screens show for `CCc1ccc(NCc2cc3cc4c(cc3n(CC(=O)Nc3ccc(OC)cc3)c2=O)OCO4)cc1`?
TDP1 block: inactive; PGK inhibitor: inactive; GLS inh: inactive; BLM helicase inh: inactive

Results for CCc1oc2ccccc2c1C(=O)c1cc(I)c(O)c(I)c1 ?
TDP1 block: inactive; GLS inh: inactive; BLM helicase inh: inactive

Results for CCOC(=O)C1CN(S(=O)(=O)c2cccc(C(F)(F)F)c2)c2cc(CC(=O)OC)ccc2O1 (configuration not stated) ?
TDP1 block: inactive; PGK inhibitor: inactive; APEX1 inh: inactive; RECQ1 inh-1: 40µM; GLS inh: inactive; BLM helicase inh: inactive; RECQ1 inh-2: inactive

What do the screens show for `COc1ccc2nc(NC(=O)C3CCCN(S(=O)(=O)c4cccc5nsnc45)C3)sc2c1` (configuration not stated)?
TDP1 block: inactive; PGK inhibitor: inactive; APEX1 inh: inactive; RECQ1 inh-1: inactive; GLS inh: inactive; BLM helicase inh: inactive; RECQ1 inh conf: inactive; ADP FP counter: inactive

Results for COc1cc(/C=N/N2C(=O)CSC2=S)cc(Br)c1O ?
TDP1 block: inconclusive; PGK inhibitor: inconclusive; APEX1 inh: inconclusive; RECQ1 inh-1: 35.5µM; GLS inh: inconclusive; BLM helicase inh: inactive; RECQ1 inh conf: inconclusive
